Screening results from PubChem BioAssay.
Shown is part of a subset that was picked to be rich in hits.
GBA activity = human lysosomal glucosylceramidase modulation; purified enzyme, resorufin glucoside fluorescence (screen aimed at inhibitors), 20 min; hit rate 1.1% among 48,000; Potency, µM; in the data active = potency below about 15 µM;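 also: the screen sought inhibitors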
Target sequence (P04062 whole entry, looked up): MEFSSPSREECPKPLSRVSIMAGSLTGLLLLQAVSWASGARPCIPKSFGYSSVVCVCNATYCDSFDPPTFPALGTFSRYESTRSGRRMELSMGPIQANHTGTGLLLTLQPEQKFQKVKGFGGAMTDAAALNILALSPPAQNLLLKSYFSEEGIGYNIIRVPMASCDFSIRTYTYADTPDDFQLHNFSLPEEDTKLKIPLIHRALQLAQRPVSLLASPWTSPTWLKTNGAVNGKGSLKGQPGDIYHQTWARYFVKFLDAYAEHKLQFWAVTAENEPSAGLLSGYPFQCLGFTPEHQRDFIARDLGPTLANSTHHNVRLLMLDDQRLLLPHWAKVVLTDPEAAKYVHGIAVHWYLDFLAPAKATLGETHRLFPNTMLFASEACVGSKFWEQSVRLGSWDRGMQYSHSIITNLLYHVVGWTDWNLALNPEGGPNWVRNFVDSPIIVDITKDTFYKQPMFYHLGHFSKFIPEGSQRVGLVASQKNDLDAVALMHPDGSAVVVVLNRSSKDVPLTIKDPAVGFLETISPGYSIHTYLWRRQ
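Normal human glucocerebrosidase (0.2 nM final) was assayed with resorufin β-D-glucopyranoside (30 uM final) in 50mM citric acid/KH2PO4, 10mM sodium taurocholate, 0.01% tween-20, pH 5.9. Compounds were titrated; fluorescence (Ex 548, Em 600) read after 20 min at RT.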
Numbers without * were called inactive; i = inactive. Potency is read from the fitted curve at half-maximal effect.

SMILES	GBA activity
O=C(CSc1nnc(Cc2ccccc2)o1)Nc1ccc(Br)cn1	>76.9
O=C(Cn1cnc2c(cnn2-c2ccccc2)c1=O)N1CCCc2ccccc21	>76.9
Cc1onc(-c2ccccc2Cl)c1C(=O)Nc1ccc(F)c(F)c1	i
CCCn1c(=O)c(C(=O)Nc2ccccc2C(=O)OC)c(O)c2ccccc21	14.5*
Cc1c(-c2ccccc2)sc(N)c1C(=O)N1CCOCC1	>76.9
COc1ccc(OC)c(C2/C(=C(\O)c3c(C)nc4ccccn34)C(=O)C(=O)N2CCCN(C)C)c1 (centres undefined)	>76.9
COc1ccc(N/C(C)=C2/C(=O)C(=O)N(CCO)C2c2ccc(Br)cc2)cc1 (centres undefined)	>76.9
CN(C)c1ccc(C(c2nnnn2CCOC(=O)Nc2ccc(Cl)cc2)N2CCOCC2)cc1 (centres undefined)	>76.9
CCCCc1nc(SCC(=O)Nc2ccc(S(N)(=O)=O)cc2)n[nH]1	>76.9
CSc1n[nH]c(NCc2ccccc2)n1	>76.9
Nn1cc(-c2ccccc2)nc1SCC(=O)NCCN1C(=O)CSC1=O	>76.9
COc1cccc(N2C(=O)C3C(C2=O)C2C=CC3C23CC3)c1 (centres undefined)	>76.9
O=S(=O)(Nc1cc(Cl)ccc1N1CCCCC1)c1cccs1	15.4*
COC(=O)c1ccc(Cl)c(NC(=O)CN2CCOCC2)c1	>76.9
Cc1ccc(NC(=O)CCn2cnc3ccccc3c2=O)cc1Cl	6.51*
O=C(Cn1c(=O)[nH]n(-c2ccccc2)c1=O)N1CCCc2ccccc21	8.96*
COc1ccc(-n2c(SCC(=O)NCC3CCCO3)nc3n[nH]c(C)c3c2=N)cc1 (centres undefined)	>76.9
O=C(COc1ccccc1F)Nc1ccc(S(=O)(=O)NCc2ccco2)cc1	>76.9
Cc1cc(NC(=O)CN2C(=O)C3CC=CCC3C2=O)no1 (centres undefined)	>76.9
COc1ccc(C(=O)Nc2nc(-c3cccs3)cs2)cc1	>76.9
Cc1ccc(-n2nc(C)c(C3C(C#N)=C(N)OC4=C3C(=O)CC(C)(C)C4)c2Cl)cc1 (centres undefined)	4.79*
Cc1ccc(Cn2c(=N)n(CC(O)c3ccco3)c3ccccc32)cc1 (centres undefined)	10.2*
COc1cccc(-c2nc(CS(=O)(=O)CC(=O)NCCCN3CCc4ccccc4C3)c(C)o2)c1	>76.9
COCCn1c(C2CCCCC2)nc2sc3ccccc3c(=O)c2c1=O	>76.9
O=C(NC1CCCCC1)c1cccnc1C(=O)O	>76.9
SMILES	GBA activity
CCOc1ccc(CCNC(=O)CN2CCN(Cc3ccccc3C)C2=O)cc1OCC	>76.9
Cc1ccc(-n2nc(C)c3c2OC(N)=C(C#N)C3c2cccs2)cc1 (centres undefined)	>76.9
CC1CN(S(=O)(=O)c2ccccc2)CC(C)O1 (centres undefined)	>76.9
COc1ccccc1N1CCN(c2cc(N3CCCC3)nc(C)n2)CC1	>76.9
CCn1c(C)nc2cc(C(=O)n3cc(C(=O)c4cc(F)ccc4O)cn3)ccc21	>76.9
CCN1CCN(c2ccc(NC(=O)COc3ccccc3Cl)cc2)CC1	15.2*
O=C(NCc1ccc2c(c1)OCO2)c1ccc(CN2CCOCC2)cc1	>76.9
CCCNC(=O)C1CCN(c2nc(C)cc(C)n2)CC1	>76.9
CCSc1nc(-c2ccc(OC)cc2)n(-c2nc3ccccc3s2)n1	>76.9
Cc1ccccc1CN1CCN(CC(=O)NCc2ccc3c(c2)OCO3)C1=O	>76.9
CCCc1ccc(S(=O)(=O)NCCc2ccncc2)cc1	7.13*
O=C(Nc1ccccc1N1CCCC1)c1cccnc1	>76.9
Cc1cc(C)nc(N2CCC(C(=O)Nc3nnc(C)s3)CC2)n1	3.03*
CCn1c(C)nc2cc(C(=O)OCCC(F)(F)F)ccc21	10.7*
Cc1cc(-c2nnc3sc(C4CCCCC4)nn23)n[nH]1	>76.9
O=C(c1ccccc1NS(=O)(=O)c1cccs1)N1CCCC1	>76.9
COc1ccc(N(CC(=O)NC2CCCCCC2)S(=O)(=O)c2c(C)nn(C)c2C)cc1	>76.9
O=C(NCN1C(=O)C2C3C=CC(C3)C2C1=O)Nc1nccs1 (centres undefined)	>76.9
CCOC(=O)C1=C(C)OC(N)=C(C#N)C1c1c(C)nn(-c2ccccc2)c1Cl (centres undefined)	>76.9
O=C1CC(c2ccc(F)cc2)CC(O)=C1C=NCCN1CCN(C(=O)Nc2ccccc2)CC1 (centres undefined)	>76.9
Cc1cccc(-c2nnc3n2N=C(c2ccccc2Br)CS3)c1	i
C=CCn1c(=O)c(C(=O)Nc2ccccc2C(=O)OCC)c(O)c2ccccc21	>76.9
O=C(c1ccco1)N1CCN(c2cc(C(F)(F)F)nc3ncnn23)CC1	>76.9
COC(=O)c1ccc(CSc2nc3ccccc3c(=O)n2Cc2ccco2)o1	>76.9
CCOCC(=O)Nc1ccc(S(=O)(=O)NCCc2ccccc2)cc1	>76.9
SMILES	GBA activity
O=C(CCn1cnc2ccccc2c1=O)Nc1ccc(S(=O)(=O)N2CCCCC2)cc1	>76.9
Cc1cc(C)nc(N2CCC(C(=O)O)CC2)n1	>76.9
COc1ccccc1N1CCN(CC(=O)Nc2ccc(C)c(F)c2)CC1	>76.9
CC1(CC(=O)O)SC(=O)NC1=O (centres undefined)	>76.9
CCCCCOC(=O)c1ccccc1C(=O)O	>76.9
COCc1nnc(NC(=O)C(C)C)s1	>76.9
CCOC(=O)CSC1=NC(=O)CS1	>76.9
Cc1nc(N2CCc3ccccc3C2)[nH]c(=O)c1CCC(C)C	5.28*
COC(=O)c1cc2c(cc1Cl)SC(=NCCCN1CCOCC1)NS2(=O)=O	8.27*
Cc1c(C)[n+](=O)c2c(n1[O-])CCCCC2	>76.9
O=C(CSc1nnc(CNc2ccccc2)o1)N1CCc2ccccc21	>76.9
O=C(CN1C(=O)COc2ccccc21)N1CCCc2ccccc21	>76.9
CCOC(=O)c1cnc(-n2cc(C)cn2)nc1Nc1ccccc1OC	12.3*
CCOC(=O)CNC(=O)CSc1nnc(Cn2cnc3ccccc32)n1C	>76.9
Cc1nn(-c2ccccc2)c(Cl)c1C1C(C#N)=C(N)OC2=C1C(=O)CCC2 (centres undefined)	i
COc1ccccc1Nc1nc(N)nc(CSc2ncccn2)n1	>76.9
N#Cc1c(NC(=O)CSc2nnc(-c3ccccc3O)n2-c2ccccc2)sc2c1CCCC2	10*
Cc1sc2c(c1C)CN(Cc1ccco1)CN2C(=O)c1ccccc1	>76.9
COc1cc(CN2CCN(c3ccccc3F)CC2)cc(OC)c1O	>76.9
CCOC(=O)c1cnc(-n2nc(C)cc2C)nc1NC	>76.9
CC1CN(S(=O)(=O)c2ccc(NC(=O)c3cc(-c4ccccc4O)n[nH]3)cc2)CC(C)O1 (centres undefined)	7.64*
COc1cccc(-c2cc(C(=O)Nc3ccccc3SC)no2)c1	>76.9
CCCCNC(=O)c1cn(C)c2ccc(S(=O)(=O)N3CCOCC3)cc2c1=O	>76.9
Cc1nn(-c2ccccc2)c2c1C(c1c(C)[nH]c(C#N)c1C)C(C#N)=C(N)O2 (centres undefined)	11*
CCOC(=O)N1CCN(C(=O)Cn2ncn3nc(-c4cccs4)cc3c2=O)CC1	>76.9
CC(=O)Nc1cccc(NC(=O)C2CCCN2C(=O)Nc2ccc(C)cc2)c1 (centres undefined)	>76.9
N=c1n(Cc2ccccc2)c2ccccc2n1CC(O)c1ccccc1 (centres undefined)	>76.9
Cc1cc(C)nc(N2CCCC(C(=O)NC(C)CCc3ccco3)C2)n1 (centres undefined)	>76.9
CCN(CC)CCCNC(=O)C1c2ccccc2C(=O)N(C)C1c1ccc(OC)cc1 (centres undefined)	>76.9
